Mcl1-Bid inh = Mcl-1/Bid interaction inhibition; Q07820; TR-FRET Mcl-1/Bid-Dy647 peptide binding, 1536-well; inhibition, % at 21.7 µM; 220,000 compounds, 0.97% hits; AID 1021;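 active = compounds that cut the binding signal by more than half at the single screening dose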;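 note: His-tagged Mcl-1 with europium anti-His antibody binding Bid BH3 peptide; 0% = Mcl-1 plus peptide wells and 100% = peptide-only wells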
Target sequence (Q07820 whole entry, looked up): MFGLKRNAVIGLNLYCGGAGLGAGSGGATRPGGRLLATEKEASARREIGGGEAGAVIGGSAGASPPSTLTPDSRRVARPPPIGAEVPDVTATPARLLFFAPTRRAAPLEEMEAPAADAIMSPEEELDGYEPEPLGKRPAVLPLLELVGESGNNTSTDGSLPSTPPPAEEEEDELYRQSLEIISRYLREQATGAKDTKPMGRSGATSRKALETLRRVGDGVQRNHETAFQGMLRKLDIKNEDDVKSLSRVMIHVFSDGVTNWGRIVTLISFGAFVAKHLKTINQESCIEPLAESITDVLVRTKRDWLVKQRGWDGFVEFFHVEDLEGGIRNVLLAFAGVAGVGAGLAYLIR
Bim-Mcl-1 = inhibitors of Bim-Mcl-1 interaction, human. 190,000 compounds, 0.1% hits. inhibition, % at 10 µM. Bead-based flow cytometry, Bim peptide-Mcl-1 binding. Q07820; in the data active = inhibition above about 40%;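 note: 0% = no compound tracer wells and 100% = peptide blocker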
MCL1 BIM primary = inhibitors of human MCL1 binding to BIM-BH3 peptide | GST-MCL1 / FITC-Bim-BH3 fluorescence polarization | inhibition, % at 10.9 µM | Q07820 | 320,000 compounds, 0.68% hits;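 active = inhibition above the mean inhibition of all tested compounds plus 3 SD, set per campaign, cut at about 40% in these data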;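 note: 0% = DMSO wells and 100% = unlabeled Bim-BH3 peptide control; higher means more loss of mP so more displacement of Bim peptide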
GLD-1 RNA inh = GLD-1-TGE RNA interaction inhibition (C. elegans); Q17339; purified GLD-1 + fluorescein TGE RNA, fluorescence polarization; inhibition, % at 5.96 µM; 320,000 compounds, 0.44% hits; AID 2280;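 active = percent inhibition above a per-plate cutoff, the plate mean of test compounds plus 3 SD, cut at about 30% in these data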;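 note: 0% = DMSO wells with GLD-1 and probe and 100% = wells lacking GLD-1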
Bcl-xL primary = inhibitors of human Bcl-xL. inhibition, % at 10.9 µM. GST-Bcl-xL / FITC-Bim BH3 peptide fluorescence polarization. 320,000 compounds, 0.7% hits;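 active = inhibition above the mean of all tested compounds plus 3 SD, cutoff set per campaign, cut at about 30% in these data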;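 note: 0% = DMSO wells and 100% = unlabeled Bim-BH3 peptide competitor; inhibitors lower millipolarization by displacing the labeled peptide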
Target sequence (Q07817 whole entry, looked up): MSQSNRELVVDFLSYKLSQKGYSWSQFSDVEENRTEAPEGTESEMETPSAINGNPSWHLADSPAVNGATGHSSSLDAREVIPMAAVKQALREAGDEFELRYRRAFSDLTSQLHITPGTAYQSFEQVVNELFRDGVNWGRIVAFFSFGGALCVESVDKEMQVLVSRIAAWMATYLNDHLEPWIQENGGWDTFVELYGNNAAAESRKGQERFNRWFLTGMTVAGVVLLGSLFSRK
Mcl1-Noxa inh = Mcl-1/Noxa interaction inhibition. inhibition, % at 21.7 µM. 220,000 compounds, 1.5% hits. Q07820. AID 1022. TR-FRET Mcl-1/Noxa peptide binding, 2 h;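 active = compounds that cut the protein-peptide binding signal by more than 50% relative to plate controls in a single-dose test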;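 note: His-tagged Mcl-1 with rhodamine Noxa BH3 peptide and terbium anti-His antibody; 0% = Mcl-1 plus Noxa peptide wells and 100% = peptide-only wells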
The depositor's hits bear a star; . = no result given. An excerpt weighted towards active compounds, which were near 2.3% of everything screened.

SMILES	Mcl1-Bid inh	Bim-Mcl-1	MCL1 BIM primary	GLD-1 RNA inh	Bcl-xL primary	Mcl1-Noxa inh
CCOc1ccc(C(=O)Nc2nnn(CC)n2)cc1	-49	62*	-3	8	1	-8
CNC(=O)COC(=O)c1ccccc1C(=O)c1ccc(Cl)c([N+](=O)[O-])c1	-21	-4	.	.	.	9
Cc1ccc(CN2C(=O)CCC2C(=O)NCc2ccccc2Cl)cc1 (centres undefined)	4	2	1	9	0	16
CC1(OC(=O)C2CCCC2)C(=O)C=C2C=C(c3ccsc3)OC=C2C1=O (centres undefined)	-17	.	24	14	15	51*
CC(=O)n1cc([C@@H]2C=C(C(=O)N3CCN(Cc4ccc5c(c4)OCO5)CC3)O[C@H](OCCCCO)C2)c2ccccc21	-4	5	9	10	1	1
CCn1c2ccccc2c2cc(NC(=O)CNCC3CCCO3)ccc21 (centres undefined)	5	-1	0	4	0	52*
CN(C)c1ccc(/C=c2\sc3nc(-c4ccccc4)nn3c2=O)cc1	73*	-4	.	.	.	79*
Nc1nnc(CC(=O)N/N=C/c2ccc(-c3ccc(Cl)cc3Cl)o2)s1	49	.	12	-4	0	51*
COc1ccc(Cl)cc1Nc1nc(-c2sc(NC(=O)c3ccccc3)nc2C)cs1	70*	-2	-16	2	-6	32
Cn1c(=O)cc(C(=O)N/N=C/c2ccc(F)cc2)[nH]c1=O	-7	.	1	-1	5	-5
CN(CCOc1ccc(Br)cc1)C(=O)CNC(=O)c1ccc2ccccc2c1	.	.	-2	1	3	.
Cc1cccc(NC(=O)c2cc3cc([N+](=O)[O-])ccc3s2)n1	34	5	-9	-3	0	60*
O=C(CSc1nnc(COc2cccc3cccnc23)o1)N1CCc2ccccc21	84*	0	-7	9	-6	-5
Cc1ccc(C(=O)C[n+]2cccc3cc(C)ccc32)cc1	-13	2	9	-19	14	27
O=[N+]([O-])c1cc(/C=N\Nc2nc(-c3ccccc3)cs2)ccc1O	-38	0	15	0	13	20
CC(C)c1cccc(C2=CC(=O)C[C@H](c3ccc4c(c3)OCO4)C2)c1	.	.	1	2	2	.
CC(C)c1ccc(S(=O)(=O)N(C)C2(C)CCS(=O)(=O)C2)cc1 (centres undefined)	.	.	-5	13	4	.
Cc1nc(CSc2nc3[nH]ncc3c(=O)n2-c2ccccc2)cs1	84*	-2	-9	-4	3	7
CCOC(=O)CN(C(=O)CSc1nnc(CNc2ccc(F)cc2)n1C)c1ccccc1	-28	2	-9	45*	-2	13
O=C(NN1C(=O)/C(=C/c2cc([N+](=O)[O-])ccc2O)SC1=S)c1ccccc1O	.	.	55*	-7	5	.
NC(=O)c1ccsc1NC(=O)c1ccc2c(c1)CCCC2	0	-1	-4	-2	0	10
CC1(C)OC(=O)C(=Cc2ccc(-c3ccc(Cl)c(C(=O)O)c3)o2)C(=O)O1	-24	-1	1	-5	3	26
Cc1cc(NC(=O)/C=C/c2ccccc2Cl)no1	-35	-4	-1	4	2	-40
COc1cccc2c(=O)c(C/C=C(/C)Cl)c(C)[nH]c12	92*	0	-1	0	2	11
Cc1ccc(-c2nc3c(c(=O)[nH]c(=O)n3Cc3ccccc3)n2C)s1	65*	.	-4	-4	0	15
SMILES	Mcl1-Bid inh	Bim-Mcl-1	MCL1 BIM primary	GLD-1 RNA inh	Bcl-xL primary	Mcl1-Noxa inh
COc1ccccc1C(=O)N1CCN(c2ccccn2)CC1	-6	-2	2	2	4	3
O=C(C1CCCN(Cc2ccccc2Br)C1)N1CCCCC1 (centres undefined)	59*	-4	9	4	6	-22
Cc1ccc(S(=O)(=O)CCC(=O)N2CCN(c3ccc([N+](=O)[O-])cc3)CC2)cc1	.	.	-3	-1	-4	.
CCOC(=O)C(=O)c1c(C)cc2ccccn12	-21	0	.	.	.	0
CN(CC(=O)NCCc1ccc(S(N)(=O)=O)cc1)S(=O)(=O)c1ccc(Br)s1	.	.	2	-2	6	.
COc1ccc(NC(=O)CSCc2cc(=O)n3cc(C)sc3n2)cc1	.	.	4	-6	2	.
C=CCn1c(C)cc(C(=O)Cn2ncc(Cl)c(Cl)c2=O)c1C	-76	-5	26	1	2	86*
CCC(C(=O)NN1C(=O)c2ccccc2C1=O)c1ccccc1 (centres undefined)	-19	-1	-4	0	-2	1
O=C1/C(=C/c2ccc(N3CCOCC3)o2)SC(=Nc2ccccc2)N1CCc1c[nH]c2ccccc12	-63	-21	-104	10	-77	38
CNc1sc(C(=O)c2cccs2)c(N)c1-c1nc2ccccc2s1	-26	3	6	19	12	56*
O=C(Cn1cc(SCc2ccc(Cl)cc2)c2ccccc21)N1CCOCC1	52*	-4	0	1	4	2
CC1(OC(=O)c2cccs2)C(=O)C=C2C=C(c3ccsc3)OC=C2C1=O (centres undefined)	.	.	27	17	13	.
S=c1[nH]nc(-c2ccncc2)n1/N=C/c1cn(-c2ccccc2)nc1-c1ccc(Cl)cc1	-59	.	-3	1	-10	62*
COc1cc(/C=C2\SC(=Nc3ccccc3)N(CCc3c[nH]c4ccccc34)C2=O)ccc1OC(C)C(=O)O (centres undefined)	-6	0	10	5	8	51*
Cc1cc(NC(=O)CSc2nnc(NC(=O)C3CC(=O)N(c4ccccc4)C3)s2)no1 (centres undefined)	51*	2	-20	8	-14	-56
CCC(Oc1ccccc1)C(=O)OCC(=O)N(CC)c1c(N)n(Cc2ccccc2)c(=O)[nH]c1=O (centres undefined)	.	.	-2	-2	0	.
CCCn1cnc2scc(-c3ccc(C)c(C)c3)c2c1=O	.	.	2	1	2	.
Cc1nnc(N2C(=O)C(O)=C(C(=O)c3ccco3)C2c2ccc(C(C)C)cc2)s1 (centres undefined)	-1	-2	37	40*	40*	26
Cc1ccc(C(=O)NCC(=O)OCC(=O)c2ccccc2)s1	.	.	0	-3	-2	.
Cc1c(Cl)cnc(NC(=O)COC(=O)c2ccncc2)c1Cl	.	.	37	18	34*	.
O=S(=O)(NC1CCN(S(=O)(=O)c2c(F)cccc2F)CC1)c1ccc2c(c1)OCCO2	.	.	.	7	.	.
C=CCOc1nc2c(c(=O)n(C)c(=O)n2C)n1C	-8	0	-7	0	36*	10
COc1cc(C(=O)NCC(=O)N/N=C/c2ccccn2)cc(OC)c1OC	63*	-1	7	4	4	-9
C=CCNC(=O)CN1C(=O)c2cccc3cccc1c23	.	.	4	3	9	.
CC(Sc1nc2sc3c(c2c(=O)n1-c1ccccc1)CCCC3)C(=O)O (centres undefined)	8	.	6	-2	5	2

Compound activity deposited in PubChem BioAssay by several laboratories.
